Measured values taken from PMC7862700, “An all-to-all approach to the identification of sequence-specific readers for epigenetic DNA modifications on cytosine”.

Tests used:
Test in all cases: DAPPL (digital affinity profiling via proximity ligation, sequencing); 10 mM Tris-HCl pH 7.5, 50 mM NaCl, 1 mM DTT, 4% glycerol, room temperature, 30 min; GST-TFs on glutathione beads, 16-mer random dsDNA library, 0.1% formaldehyde crosslink after washing; high values mean tight binding
FEV = biological target: T1, FEV (Homo sapiens, UniProt Q99581 1-238); details: protein: recombinant; tags: N-terminal GST; dsDNA, one strand shown
T1 sequence: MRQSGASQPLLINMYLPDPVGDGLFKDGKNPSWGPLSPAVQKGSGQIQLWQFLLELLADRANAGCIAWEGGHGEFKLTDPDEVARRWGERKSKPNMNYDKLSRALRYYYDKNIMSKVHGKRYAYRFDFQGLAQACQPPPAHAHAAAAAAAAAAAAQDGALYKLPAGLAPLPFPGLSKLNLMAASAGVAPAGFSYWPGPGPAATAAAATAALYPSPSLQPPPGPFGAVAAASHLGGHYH
In short: (§1)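 After expression in yeast as GST fusions, human transcription factors were bound to glutathione beads, DNA-barcoded and mixed with a tag-only sample. The pools were incubated with 200 nmole of a 16-mer random double-stranded DNA library in Tris/NaCl/DTT/glycerol buffer (30 min, room temperature), washed and crosslinked with 0.1% formaldehyde. Proximity ligation with BsaI/T4 ligase ran for 1 h at 37 °C, before PCR amplification and sequencing on an Illumina NextSeq500. Binding signal is a hexamer's read frequency for a factor divided by its frequency for the tag-only sample.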

ETV5 = ETV5 (Homo sapiens, UniProt P41161 1-510); details: protein: recombinant; tags: N-terminal GST; dsDNA, one strand shown
In short: as §1

HSF1 = HSF1 (Homo sapiens, UniProt Q00613 1-529); details: protein: recombinant; tags: N-terminal GST; chain copies: 3; dsDNA, one strand shown
In short: as §1

SPIC = biological target: T2, SPIC (Homo sapiens, UniProt Q8N5J4 1-248); details: protein: recombinant; tags: N-terminal GST; dsDNA, one strand shown
T2 sequence: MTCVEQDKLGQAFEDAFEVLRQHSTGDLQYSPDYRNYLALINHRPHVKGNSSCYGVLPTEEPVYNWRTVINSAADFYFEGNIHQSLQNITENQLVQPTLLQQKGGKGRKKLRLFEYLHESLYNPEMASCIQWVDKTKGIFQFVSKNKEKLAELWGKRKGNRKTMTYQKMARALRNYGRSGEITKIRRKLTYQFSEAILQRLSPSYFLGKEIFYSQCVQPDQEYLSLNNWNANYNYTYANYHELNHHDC
In short: as §1

ELF4 = ELF4 (Homo sapiens, UniProt Q99607 1-663); details: protein: recombinant; tags: N-terminal GST; dsDNA, one strand shown
In short: as §1

ELK4 = biological target: T3, ELK4 (Homo sapiens, UniProt P28324-2 1-405); details: protein: recombinant; tags: N-terminal GST; dsDNA, one strand shown
T3 sequence: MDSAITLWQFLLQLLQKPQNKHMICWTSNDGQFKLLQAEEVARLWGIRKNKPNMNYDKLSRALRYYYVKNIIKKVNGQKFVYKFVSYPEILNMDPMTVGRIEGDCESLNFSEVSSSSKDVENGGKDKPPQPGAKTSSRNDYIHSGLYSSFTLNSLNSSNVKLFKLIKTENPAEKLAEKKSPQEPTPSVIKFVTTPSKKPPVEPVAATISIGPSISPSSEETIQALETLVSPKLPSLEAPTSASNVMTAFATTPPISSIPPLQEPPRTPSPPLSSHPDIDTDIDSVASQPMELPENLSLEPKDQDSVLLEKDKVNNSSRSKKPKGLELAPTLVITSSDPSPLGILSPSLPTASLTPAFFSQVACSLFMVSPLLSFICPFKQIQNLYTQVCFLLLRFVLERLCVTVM
In short: as §1

ETV2 = biological target: T4, ETV2 (Homo sapiens, UniProt O00321 1-342); details: protein: recombinant; tags: N-terminal GST; dsDNA, one strand shown
T4 sequence: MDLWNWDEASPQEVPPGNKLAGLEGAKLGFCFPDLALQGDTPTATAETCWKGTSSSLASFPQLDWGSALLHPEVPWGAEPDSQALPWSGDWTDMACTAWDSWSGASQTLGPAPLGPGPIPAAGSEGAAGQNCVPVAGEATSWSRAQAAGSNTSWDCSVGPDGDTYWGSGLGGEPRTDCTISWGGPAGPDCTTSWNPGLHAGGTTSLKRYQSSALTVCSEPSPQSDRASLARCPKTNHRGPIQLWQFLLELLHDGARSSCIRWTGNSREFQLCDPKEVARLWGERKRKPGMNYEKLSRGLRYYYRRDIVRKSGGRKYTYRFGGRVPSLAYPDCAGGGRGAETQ
In short: as §1

ELF3 = biological target: T5, ELF3 (Homo sapiens, UniProt P78545 1-371); details: protein: recombinant; tags: N-terminal GST; dsDNA, one strand shown
T5 sequence: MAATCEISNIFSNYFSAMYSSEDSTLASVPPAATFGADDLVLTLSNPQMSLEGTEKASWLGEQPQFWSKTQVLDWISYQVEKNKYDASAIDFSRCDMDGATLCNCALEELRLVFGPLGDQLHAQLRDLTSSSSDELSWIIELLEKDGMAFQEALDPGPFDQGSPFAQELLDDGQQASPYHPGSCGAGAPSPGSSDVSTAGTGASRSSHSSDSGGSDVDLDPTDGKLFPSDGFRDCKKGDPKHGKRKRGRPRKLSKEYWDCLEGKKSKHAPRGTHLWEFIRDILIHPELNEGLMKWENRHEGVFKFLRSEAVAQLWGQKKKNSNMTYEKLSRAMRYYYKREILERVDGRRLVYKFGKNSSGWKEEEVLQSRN
In short: as §1

CRX = CRX (Homo sapiens, UniProt O43186 1-299); details: protein: recombinant; tags: N-terminal GST; dsDNA, one strand shown
In short: as §1

ETV1 = ETV1 (Homo sapiens, UniProt P50549 1-477); details: protein: recombinant; tags: N-terminal GST; dsDNA, one strand shown
In short: as §1

ERF = biological target: T6, ERF (Homo sapiens, UniProt P50548 1-548); details: protein: recombinant; tags: N-terminal GST; dsDNA, one strand shown
T6 sequence: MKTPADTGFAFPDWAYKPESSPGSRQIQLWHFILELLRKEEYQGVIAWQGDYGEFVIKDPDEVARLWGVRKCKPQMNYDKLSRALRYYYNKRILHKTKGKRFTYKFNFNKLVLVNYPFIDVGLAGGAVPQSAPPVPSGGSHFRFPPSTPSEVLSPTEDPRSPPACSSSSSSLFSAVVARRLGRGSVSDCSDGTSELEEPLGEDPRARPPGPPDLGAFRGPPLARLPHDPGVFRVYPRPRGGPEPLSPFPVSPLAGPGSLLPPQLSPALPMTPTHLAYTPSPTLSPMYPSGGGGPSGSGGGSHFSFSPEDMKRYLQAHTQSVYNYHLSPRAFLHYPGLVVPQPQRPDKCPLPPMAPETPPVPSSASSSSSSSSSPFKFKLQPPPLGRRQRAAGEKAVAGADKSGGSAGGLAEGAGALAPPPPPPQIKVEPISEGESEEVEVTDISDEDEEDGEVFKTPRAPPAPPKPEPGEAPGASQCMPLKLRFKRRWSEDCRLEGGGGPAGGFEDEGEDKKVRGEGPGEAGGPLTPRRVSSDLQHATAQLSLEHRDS
In short: as §1

ETV3L = biological target: T7, ETV3L (Homo sapiens, UniProt Q6ZN32 1-361); details: protein: recombinant; tags: N-terminal GST; dsDNA, one strand shown
T7 sequence: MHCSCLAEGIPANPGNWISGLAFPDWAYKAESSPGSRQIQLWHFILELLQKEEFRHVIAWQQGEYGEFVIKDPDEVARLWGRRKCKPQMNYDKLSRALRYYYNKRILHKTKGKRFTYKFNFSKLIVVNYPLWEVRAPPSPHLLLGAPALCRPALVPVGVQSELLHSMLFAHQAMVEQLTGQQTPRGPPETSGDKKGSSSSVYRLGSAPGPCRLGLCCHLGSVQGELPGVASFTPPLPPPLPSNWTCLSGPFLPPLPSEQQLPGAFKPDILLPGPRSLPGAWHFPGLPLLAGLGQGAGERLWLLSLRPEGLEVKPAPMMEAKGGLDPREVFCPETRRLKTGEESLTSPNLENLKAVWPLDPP
In short: as §1

ETS2 = biological target: T8, ETS2 (Homo sapiens, UniProt P15036 1-469); details: protein: recombinant; tags: N-terminal GST; dsDNA, one strand shown
T8 sequence: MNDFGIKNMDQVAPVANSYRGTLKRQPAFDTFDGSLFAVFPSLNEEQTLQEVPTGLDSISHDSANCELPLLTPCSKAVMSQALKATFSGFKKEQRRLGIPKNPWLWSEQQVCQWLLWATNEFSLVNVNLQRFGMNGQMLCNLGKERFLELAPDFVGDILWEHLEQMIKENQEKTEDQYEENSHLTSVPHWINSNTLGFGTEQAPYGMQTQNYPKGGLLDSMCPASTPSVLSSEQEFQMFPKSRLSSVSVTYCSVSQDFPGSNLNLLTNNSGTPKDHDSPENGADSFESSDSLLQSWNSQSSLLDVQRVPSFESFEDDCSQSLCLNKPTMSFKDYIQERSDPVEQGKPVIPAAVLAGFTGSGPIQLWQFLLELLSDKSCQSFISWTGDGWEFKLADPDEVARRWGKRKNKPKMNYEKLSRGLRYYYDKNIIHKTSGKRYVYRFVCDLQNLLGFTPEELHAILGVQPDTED
In short: as §1

SPDEF = biological target: T9, SPDEF (Homo sapiens, UniProt O95238 1-335); details: protein: recombinant; tags: N-terminal GST; dsDNA, one strand shown
T9 sequence: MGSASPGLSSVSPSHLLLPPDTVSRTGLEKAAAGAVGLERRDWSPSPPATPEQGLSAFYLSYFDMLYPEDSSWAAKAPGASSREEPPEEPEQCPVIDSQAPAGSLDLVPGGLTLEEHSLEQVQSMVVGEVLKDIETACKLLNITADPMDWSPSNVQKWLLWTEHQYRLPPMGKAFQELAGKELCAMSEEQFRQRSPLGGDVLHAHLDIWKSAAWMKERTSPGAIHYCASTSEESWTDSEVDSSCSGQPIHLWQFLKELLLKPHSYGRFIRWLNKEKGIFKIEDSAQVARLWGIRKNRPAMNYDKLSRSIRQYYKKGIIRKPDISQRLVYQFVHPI
In short: as §1

ETV7 = biological target: T10, ETV7 (Homo sapiens, UniProt Q9Y603 1-341); details: protein: recombinant; tags: N-terminal GST; dsDNA, one strand shown
T10 sequence: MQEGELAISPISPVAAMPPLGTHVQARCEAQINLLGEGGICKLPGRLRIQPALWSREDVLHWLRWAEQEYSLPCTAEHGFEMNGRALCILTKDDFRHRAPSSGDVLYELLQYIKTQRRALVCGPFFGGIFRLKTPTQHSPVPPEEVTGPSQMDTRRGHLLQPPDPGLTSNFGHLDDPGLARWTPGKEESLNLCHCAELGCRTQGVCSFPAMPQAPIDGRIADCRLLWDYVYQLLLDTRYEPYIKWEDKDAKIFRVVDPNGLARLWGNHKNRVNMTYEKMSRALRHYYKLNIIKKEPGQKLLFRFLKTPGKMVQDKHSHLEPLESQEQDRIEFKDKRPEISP
In short: as §1

ELF5 = biological target: T11, ELF5 (Homo sapiens, UniProt Q9UKW6-2 1-255); details: protein: recombinant; tags: N-terminal GST; dsDNA, one strand shown
T11 sequence: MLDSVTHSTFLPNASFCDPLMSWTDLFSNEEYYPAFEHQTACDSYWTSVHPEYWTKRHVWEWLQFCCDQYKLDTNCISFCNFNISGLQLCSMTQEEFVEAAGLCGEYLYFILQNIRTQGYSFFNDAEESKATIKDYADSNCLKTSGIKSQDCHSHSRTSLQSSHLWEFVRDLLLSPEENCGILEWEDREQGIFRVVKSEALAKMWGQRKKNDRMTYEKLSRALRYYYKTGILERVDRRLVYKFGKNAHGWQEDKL
In short: as §1

ETV3 = biological target: T12, ETV3 (Homo sapiens, UniProt P41162-2 1-143); details: protein: recombinant; tags: N-terminal GST; dsDNA, one strand shown
T12 sequence: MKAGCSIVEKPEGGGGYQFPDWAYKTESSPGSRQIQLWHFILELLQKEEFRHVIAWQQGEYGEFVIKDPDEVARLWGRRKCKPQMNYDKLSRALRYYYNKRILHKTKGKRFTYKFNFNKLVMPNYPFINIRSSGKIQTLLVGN
In short: as §1

ETV6 = ETV6 (Homo sapiens, UniProt P41212 1-452); details: protein: recombinant; tags: N-terminal GST; dsDNA, one strand shown
In short: as §1

Sequence of HSF1 (Q00613 whole entry): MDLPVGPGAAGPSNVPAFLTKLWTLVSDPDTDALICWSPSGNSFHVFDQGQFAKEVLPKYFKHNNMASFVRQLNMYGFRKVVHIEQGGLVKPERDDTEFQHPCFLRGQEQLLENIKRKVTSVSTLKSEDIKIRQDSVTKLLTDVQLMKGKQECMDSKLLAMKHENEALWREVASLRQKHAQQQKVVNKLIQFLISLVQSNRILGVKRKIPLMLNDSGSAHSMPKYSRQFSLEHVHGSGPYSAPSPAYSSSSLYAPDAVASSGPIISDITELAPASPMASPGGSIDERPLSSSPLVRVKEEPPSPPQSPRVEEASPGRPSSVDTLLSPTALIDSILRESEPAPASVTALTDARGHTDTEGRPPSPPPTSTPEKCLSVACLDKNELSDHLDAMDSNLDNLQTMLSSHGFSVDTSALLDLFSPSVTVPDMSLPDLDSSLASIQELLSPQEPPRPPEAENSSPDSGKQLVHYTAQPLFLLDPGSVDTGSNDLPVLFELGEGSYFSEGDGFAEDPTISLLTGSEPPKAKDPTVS
Sequence of ETV1 (P50549 whole entry): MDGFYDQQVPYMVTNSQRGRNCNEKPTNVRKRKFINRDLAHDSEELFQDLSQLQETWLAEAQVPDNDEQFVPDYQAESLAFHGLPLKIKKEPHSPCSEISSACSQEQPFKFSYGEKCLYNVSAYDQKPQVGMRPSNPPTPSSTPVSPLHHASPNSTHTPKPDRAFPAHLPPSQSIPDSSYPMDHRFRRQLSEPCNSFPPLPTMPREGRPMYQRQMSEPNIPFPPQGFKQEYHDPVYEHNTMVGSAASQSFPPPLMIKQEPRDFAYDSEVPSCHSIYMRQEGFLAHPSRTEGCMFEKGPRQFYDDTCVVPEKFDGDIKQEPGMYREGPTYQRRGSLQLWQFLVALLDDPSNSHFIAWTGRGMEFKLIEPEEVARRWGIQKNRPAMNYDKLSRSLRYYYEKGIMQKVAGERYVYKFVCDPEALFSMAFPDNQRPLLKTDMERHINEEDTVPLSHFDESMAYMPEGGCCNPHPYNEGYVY
Sequence of ELF4 (Q99607 whole entry): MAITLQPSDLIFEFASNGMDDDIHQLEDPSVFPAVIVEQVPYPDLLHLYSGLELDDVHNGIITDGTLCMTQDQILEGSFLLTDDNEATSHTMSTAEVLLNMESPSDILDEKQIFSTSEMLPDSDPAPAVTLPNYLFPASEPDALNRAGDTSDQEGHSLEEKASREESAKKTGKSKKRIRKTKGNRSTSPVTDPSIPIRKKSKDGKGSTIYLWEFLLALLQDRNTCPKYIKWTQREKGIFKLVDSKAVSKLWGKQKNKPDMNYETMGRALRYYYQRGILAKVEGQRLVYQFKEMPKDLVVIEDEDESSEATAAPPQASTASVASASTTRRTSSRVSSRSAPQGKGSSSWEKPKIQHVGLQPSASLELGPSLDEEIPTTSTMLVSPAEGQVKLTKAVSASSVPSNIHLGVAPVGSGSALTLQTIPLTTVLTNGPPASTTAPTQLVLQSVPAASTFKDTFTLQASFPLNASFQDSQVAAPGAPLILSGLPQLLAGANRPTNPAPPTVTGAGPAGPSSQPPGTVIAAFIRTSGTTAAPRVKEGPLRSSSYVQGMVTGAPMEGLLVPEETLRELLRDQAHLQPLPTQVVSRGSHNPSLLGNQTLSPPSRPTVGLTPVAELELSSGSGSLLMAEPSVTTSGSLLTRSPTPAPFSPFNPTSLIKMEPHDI
Sequence of ETV6 (P41212 whole entry): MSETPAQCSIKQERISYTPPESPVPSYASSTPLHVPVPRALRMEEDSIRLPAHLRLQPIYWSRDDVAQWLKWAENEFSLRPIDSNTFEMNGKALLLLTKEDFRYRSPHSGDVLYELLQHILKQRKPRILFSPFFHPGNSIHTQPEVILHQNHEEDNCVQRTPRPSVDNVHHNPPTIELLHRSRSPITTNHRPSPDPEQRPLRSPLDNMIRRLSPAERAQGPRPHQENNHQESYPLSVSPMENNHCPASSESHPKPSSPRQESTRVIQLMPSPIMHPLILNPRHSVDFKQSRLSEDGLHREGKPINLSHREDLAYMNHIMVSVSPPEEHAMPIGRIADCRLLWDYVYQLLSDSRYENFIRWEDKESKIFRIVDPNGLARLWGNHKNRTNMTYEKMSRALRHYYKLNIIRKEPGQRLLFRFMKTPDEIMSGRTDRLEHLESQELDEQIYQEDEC
Sequence of CRX (O43186 whole entry): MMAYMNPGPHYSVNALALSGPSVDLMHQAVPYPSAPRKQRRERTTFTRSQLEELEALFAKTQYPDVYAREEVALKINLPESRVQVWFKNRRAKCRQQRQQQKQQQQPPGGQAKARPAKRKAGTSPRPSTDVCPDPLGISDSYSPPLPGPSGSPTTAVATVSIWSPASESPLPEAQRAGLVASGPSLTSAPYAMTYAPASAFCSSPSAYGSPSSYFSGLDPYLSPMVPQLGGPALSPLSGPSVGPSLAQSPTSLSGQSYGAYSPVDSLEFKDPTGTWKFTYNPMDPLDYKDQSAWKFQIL
Sequence of ETV5 (P41161 whole entry): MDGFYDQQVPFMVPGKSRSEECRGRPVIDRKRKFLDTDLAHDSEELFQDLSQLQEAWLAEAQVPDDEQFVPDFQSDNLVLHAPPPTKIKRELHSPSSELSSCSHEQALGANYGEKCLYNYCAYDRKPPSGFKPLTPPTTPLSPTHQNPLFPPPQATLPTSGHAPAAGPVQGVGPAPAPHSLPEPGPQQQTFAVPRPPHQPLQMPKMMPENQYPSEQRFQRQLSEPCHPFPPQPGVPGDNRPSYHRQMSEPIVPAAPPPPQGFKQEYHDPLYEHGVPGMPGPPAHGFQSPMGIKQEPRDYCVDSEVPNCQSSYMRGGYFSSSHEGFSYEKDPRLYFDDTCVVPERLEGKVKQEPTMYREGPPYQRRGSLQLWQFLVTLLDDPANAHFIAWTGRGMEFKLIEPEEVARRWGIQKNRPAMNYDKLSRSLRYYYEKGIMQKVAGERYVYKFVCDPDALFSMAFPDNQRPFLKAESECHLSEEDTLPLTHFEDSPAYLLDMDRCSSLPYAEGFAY

With ATAGAT as the sequence, how does the binding signal (FEV) read?
Its binding signal is 1.15 fold enrichment (6-mer frequency, TF over GST control).

And the binding signal (ETV5)?
The binding signal was 1.11 fold enrichment (6-mer frequency, TF over GST control).

What about the binding signal (HSF1) of the same sequence?
Its binding signal is 1.42 fold enrichment (6-mer frequency, TF over GST control).

And the binding signal (SPIC)?
The binding signal was 1.2 fold enrichment (6-mer frequency, TF over GST control).

What about the binding signal (ELF4) of the same sequence?
The binding signal was 1.17 fold enrichment (6-mer frequency, TF over GST control).

What about the binding signal (ELK4) of the same sequence?
Its binding signal is 1.13 fold enrichment (6-mer frequency, TF over GST control).

What about the binding signal (ETV2) of the same sequence?
Its binding signal is 1.19 fold enrichment (6-mer frequency, TF over GST control).

What about the binding signal (ELF3) of the same sequence?
The binding signal was 1.13 fold enrichment (6-mer frequency, TF over GST control).

And the binding signal (CRX)?
Its binding signal is 1.49 fold enrichment (6-mer frequency, TF over GST control).

What about the binding signal (ETV1) of the same sequence?
The binding signal was 1.19 fold enrichment (6-mer frequency, TF over GST control).

What about the binding signal (ERF) of the same sequence?
The binding signal was 1.2 fold enrichment (6-mer frequency, TF over GST control).

What about the binding signal (ETV3L) of the same sequence?
Its binding signal is 1.25 fold enrichment (6-mer frequency, TF over GST control).

And the binding signal (ETS2)?
The binding signal was 1.12 fold enrichment (6-mer frequency, TF over GST control).

And the binding signal (SPDEF)?
The binding signal was 1.27 fold enrichment (6-mer frequency, TF over GST control).

And the binding signal (ETV7)?
The binding signal was 1.17 fold enrichment (6-mer frequency, TF over GST control).

What about the binding signal (ELF5) of the same sequence?
Its binding signal is 1.18 fold enrichment (6-mer frequency, TF over GST control).

What about the binding signal (ETV3) of the same sequence?
Its binding signal is 1.01 fold enrichment (6-mer frequency, TF over GST control).

What about the binding signal (ETV6) of the same sequence?
Its binding signal is 1.15 fold enrichment (6-mer frequency, TF over GST control).
